In PubChem BioAssay (NCI):
Several values for one entry are separate records, joined by “and”; a condition that tells them apart may be missing. Identical values can stand only once. Compounds without any hit were thinned out: in the full panel of roughly 83,000, 20% have a hit.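 Plates (96-well) were seeded with cells, treated with compound at one concentration, and incubated for 48 hours before percent growth was determined.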 Activity calls are given as the source filed them. How the source made its calls: active means growth percent below 10; inactive means the rest.

Tested on: MDA-MB-468 breast
Test: NCI-60 one-dose screen, 48 h (100 = growth as untreated, 0 = no growth, -100 = all killed)
Details: 10 µM unless noted

| SMILES | growth |
| --- | --- |
| CC(C)C(=O)Nc1nc2c(s1)CCCc1ccn(S(=O)(=O)c3ccccc3)c1-2 | 95.3% (inactive) |
| COc1ccc2c(c1)c(-c1nn3cc(-c4ccncc4)nc3s1)cn2C | 79.3% (inactive) |
| C=C1C(=O)O[C@H]2[C@H]1CC/C(COC(=O)NCc1c[nH]c3ccc(Cl)cc13)=C\CC[C@@]1(C)O[C@@H]21 | -70.9% (active) |
| CSc1nc2sc3cccc(Cl)c3n2c(=N)c1C#N | 90.4% (inactive) |
| CC(=O)n1nc(C(=O)OC(C)(C)C)c2cc(F)c(F)cc21 | 97.4% (inactive) |
| CN(C)c1ccc(/C=C2\C=C(c3nc4ccccc4s3)OC2=O)cc1 | 79.8% (inactive) |
| CC(c1ccc(-n2cccn2)cc1)c1cnc(N2CCc3ccc(C(N)=O)cc3C2)s1 (stereo not given) | 30.1% (inactive) |
| COc1cc2c(cc1-c1c(C)noc1C)ncc1nc(C3CCOCC3)n([C@@H](C)COC(F)F)c12 | 47.5% (inactive) |
| CCN1CCN(c2cc(C)nc(N(CCNc3ccnc4cc(Cl)ccc34)Cc3ccc4c(c3)OCO4)n2)CC1 | -67.6% (active) |
| CCCCCCCCCCCCCCCCC1CC(=O)OC1=O (stereo not given) | 119% (inactive) |
| CC/C(=C(/c1ccc(OCCN(C)C)cc1)c1ccc(OC(=O)CCC(=O)c2c(C)[nH]c(/C=C3\N=C(c4ccc[nH]4)C=C3OC)c2C)cc1)c1ccccc1 | 53.4% (inactive) |
| CCN(CC)CCC(=O)c1ccc(OC)c2ccccc12 | 49.7% (inactive) |
| CC[C@@H]1OC(=O)[C@H](C)[C@@H](O[C@H]2C[C@@](C)(OC)[C@@H](O)[C@H](C)O2)[C@H](C)[C@@H](O[C@@H]2O[C@H](C)C[C@H](N(C)C)[C@H]2O)[C@](C)(O)C[C@@H](C)[C@@H]2N[C@@H](COCCOC)O[C@H]([C@H]2C)[C@]1(C)O | 109% (inactive) |
| CC(=O)N=c1ccc2nc3c(cc(N)c4ccccc43)oc-2c1 | -44.5% (active) |
| Cc1cc(SC#N)cc(C(C)(C)C)c1O | 105% (inactive) |
| CONC1=Nc2cc(NC(N)=NCc3ccccc3)c(N(C)C3CCCCC3)cc2OC1 | -23.4% (active) |
| O=C1Nc2ccccc2/C1=C/c1ccc(COCC2CO2)n1-c1ccc(O)cc1 (stereo not given) | 95.9% (inactive) |
| O=C(CNc1ncco1)Nc1ccc(S(=O)(=O)c2ccc(NC(=O)CNc3ncco3)cc2)cc1 | -61.7% (active) |
| S=C1SCN(Cc2ccccc2)CN1Cc1ccccc1 | 38.5% (inactive) |
| NC1=NC(c2ccccc2)N=C(Nc2ccccc2)N1 (stereo not given) | 9.95% (active) |

| SMILES | growth |
| --- | --- |
| Cc1ccc(-c2nc(SCC(=O)c3ccccc3)nc(Nc3ccc(S(N)(=O)=O)cc3)c2C#N)cc1 | 113% (inactive) |
| O=C1NN(C(=O)c2ccc(Cl)cc2)C(c2ccccc2)=N/C1=C\c1cn(-c2ccccc2)nc1-c1ccccc1 | 81.9% (inactive) |
| O=C(Nc1ccc(NC(=O)c2cc(=O)[nH]c3ccccc23)cc1)Nc1cccc(Cl)c1 | 64.4% (inactive) |
| Clc1ccc(NC(Nc2ccc(Cl)cc2)C(Cl)(Cl)Cl)cc1 | 98.4% (inactive) and 108% (inactive) |
| COc1ccc(-c2cc(-c3cc(OC)ccc3OC)nc(SCC(=O)c3ccccc3)c2C#N)cc1 | 106% (inactive) |
| CCOP(=O)(NC(c1ccccc1)c1ccccc1)OCC | 104% (inactive) |
| COc1ccc(-c2nnc(SCC(=O)Nc3ccc(C(=O)/C=C/c4ccccc4)cc3)o2)cc1OC | 91.1% (inactive) |
| C=C1C(=O)O[C@H]2[C@H]1CC/C(COC(=O)/C=C/c1c[nH]c3ccccc13)=C\CC[C@@]1(C)O[C@@H]21 | -78.1% (active) |
| COc1ccc(-c2nc(-c3nc4ccc(C)cc4[nH]3)c3ccccn23)cc1 | 45.4% (inactive) |
| O=C(CSc1nnc(-c2ccc(Cl)cc2)n1-c1ccccc1)Nc1cccc(F)c1 | 17.2% (inactive) |
| COc1ccccc1C1=C(Br)C(=O)c2nc(C)ccc2C1=O | 107% (inactive) |
| CCc1c(C)c2cc(-n3c(-c4ccc(OC)cc4)csc3=N)c(O)c(C)c2oc1=O | 17% (inactive) |
| Nc1nc(CSc2n[nH]c(N)n2)nc(Nc2ccccc2)n1 | 108% (inactive) |
| c1cncc(-c2cn3nc(-c4c[nH]c5ccccc45)sc3n2)c1 | -9.26% (active) |
| COc1ccc(-c2conc2-c2ccccc2)cc1 | -4.68% (active) |
| Cc1cccc(Oc2ccc(Nc3ncnc4ccc(NC(=O)CN5CCN(C)CC5)cc34)cc2Cl)c1 | -62.9% (active) |
| NC(=NCCCOc1ccc(Cl)cc1)Nc1ccc(C(F)(F)F)cc1 | -8.47% (active) |
| CCOc1ccc(Nc2nc(-c3c(C)nc4ncccn34)cs2)cc1 | 30.2% (inactive) |
| Brc1ccccc1/C=N/Nc1nc(N/N=C/c2ccccc2Br)nc(N2CCOCC2)n1 | 90.3% (inactive) |
| CC(C)(C)c1cc(Cl)c(O)c(CNCCO)c1 | 96.1% (inactive) |
